Compound activity from PubChem.
Hits are enriched below; roughly 32% of the tested compounds scored in any of these assays.
CYP2C19 activ: activators of human cytochrome P450 2C19 | P33261 | recombinant CYP2C19, luciferin-H EGE luminescence; active compounds read high; 0 = fully inhibited enzyme, 1 = untreated enzyme | activation factor at 5 µM | 96,000 tested, under 10 active | AID 1025;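 active = activation factor of at least 2 at 5 µM in the primary screen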;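 also: 0 = wells with 2.5 mM tranylcypromine and 1 = vehicle-only wells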
CYP2C9 act: increases human cytochrome P450 2C9 activity | recombinant CYP2C9, luciferin-H conversion, luminescence; active compounds read high; factor 1 = untreated enzyme, 0 = blocked | activation factor at 5 µM | P11712 | 96,000 compounds, 1.4% hits;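 active = activation factor of 2 or more for CYP2C9 at a 5 µM dose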;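 also: 0 = sulfaphenazole-blocked wells and 1 = vehicle-only wells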
Target sequence (P11712 whole entry, looked up): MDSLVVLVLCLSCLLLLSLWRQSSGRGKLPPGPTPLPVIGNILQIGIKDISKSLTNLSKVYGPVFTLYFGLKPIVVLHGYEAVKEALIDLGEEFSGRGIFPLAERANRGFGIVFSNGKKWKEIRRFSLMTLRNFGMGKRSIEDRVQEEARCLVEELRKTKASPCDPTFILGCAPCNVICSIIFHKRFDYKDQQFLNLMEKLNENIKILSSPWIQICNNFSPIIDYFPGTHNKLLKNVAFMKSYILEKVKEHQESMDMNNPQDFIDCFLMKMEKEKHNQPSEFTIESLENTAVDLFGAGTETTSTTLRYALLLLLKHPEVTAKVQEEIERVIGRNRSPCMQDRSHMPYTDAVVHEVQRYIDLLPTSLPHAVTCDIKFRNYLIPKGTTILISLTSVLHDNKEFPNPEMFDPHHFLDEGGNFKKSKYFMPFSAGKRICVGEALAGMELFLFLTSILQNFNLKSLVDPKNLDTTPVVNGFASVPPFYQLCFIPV
PostGolgi ctrl: growth of the yeast control strain, post-Golgi counter-screen | efflux-deficient yeast background strain, growth absorbance A615, 16 h | inhibition, % at 10 µM | 98,000 compounds, 5% hits
CYP2C9 inh: human CYP2C9 inhibition. P11712. CYP2C9 Supersomes, luciferin-H conversion, luminescence. inhibition, % at 5 µM. 96,000 compounds, 20% hits;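 active = blocking of liver enzyme CYP2C9 beyond about 50% at 5 µM, limit read from the data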
PostGolgi yeast: growth inhibition of a yeast mutant, post-Golgi transport screen | 98,000 compounds, 0.9% hits | inhibition, % at 10 µM | post-Golgi transport phenotypic cell assay | AID 739;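 also: yeast cells grown in 1536-well plates; yeast grown about 18 h at 30C before absorbance read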
CYP2C19 inhib: blocks human cytochrome P450 2C19; P33261; CYP2C19 Supersomes, luciferin-H EGE luminescence, 30 min; inhibition, % at 5 µM; 96,000 compounds, 21% hits;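 active = CYP2C19 inhibition above a set limit at 5 µM in the primary screen, cut at about 50% in these data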;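 also: plate controls were negative control wells for no effect and 2.5 mM tranylcypromine positive control for full effect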
* marks the source's active call; other numbers are inactive results; / = not tested or not shown. Rule as the data show it, unless noted: active = inhibition above about 30%; inactive = the rest.

SMILES	CYP2C19 activ	CYP2C9 act	PostGolgi ctrl	CYP2C9 inh	PostGolgi yeast	CYP2C19 inhib
CC1CC(C)CN(CC(C)(C)NS(=O)(=O)c2ccccc2)C1 (stereo not given)	0.2	0.5	-4	48	15	79*
CC(=O)c1ccc(N2CCN(C(=S)Nc3cccc(F)c3)CC2)cc1	0.8	0.9	5	13	-6	22
Cc1ccc(NC(=S)N/N=C/c2ccc(Cl)c([N+](=O)[O-])c2)cc1	0.8	0.4	-6	56*	9	22
Cc1ccsc1C1Nc2ccc3ncccc3c2C2=C1C(=O)CCC2 (stereo not given)	0.1	0.2	0	85*	-2	90*
CC(C)(C)c1ccccc1NC(=O)c1cccnc1	1.1	1	-8	-2	3	-12
NC(=O)C1(N2CCCCC2)CCN(S(=O)(=O)c2cc(Cl)ccc2Cl)CC1	0.1	2.7*	2	-173	-5	90*
CCOC(=O)c1c(NC(=O)CSc2nnc(-c3ccc(C)cc3)o2)sc(C(C)=O)c1C	0.8	0.5	10	48	0	21
Cc1cc(C)n(-c2nc(C)nc3c2cnn3-c2ccccc2)n1	1.1	1.1	1	-14	9	-14
COc1ccc(C(=O)NNC(=S)NC(=O)c2cc(-c3ccccc3)nc3ccccc23)cc1	0.9	0.6	3	42	-5	8
Cc1ccc(-c2nc3ccccc3c(=O)n2CCCn2ccnc2)cc1	0.6	0.9	11	7	10	37
Cc1ccc(Nc2nnc(SCC(=O)Nc3ccc(S(=O)(=O)N4CCOCC4)cc3)s2)cc1	1.2	0.3	16	74*	-4	-20
Cn1ncc(C#N)c1NC(=O)C1CC(c2ccc(Cl)cc2)=NO1 (stereo not given)	0.3	0.7	2	31	5	72*
CCOC(=O)C1=C(O)/C(=C/N(C)C)N=C1C	1.1	1	23	-4	20	-8
CCCc1nc(SCC(=O)c2ccccc2)c2c(=O)n(C)c(=O)n(C)c2n1	1	0.1	19	86*	-6	3
CCCS(=O)(=O)N1CCC(C(=O)c2cccc(C(F)(F)F)c2)CC1	0.6	1.1	8	-8	-9	38
Cc1nc(C(C)(C)O)n(-c2ccccc2)n1	0.9	1	27	4	6	10
COC(=O)CCCCCCCCC(=O)Nc1nc2ccccc2s1	0.4	0.2	3	82*	1	63*
O=C(Nc1ccc2nsnc2c1)NC1CCCCC1	0.8	0.9	0	14	-3	20
CCc1nnc(NC(=O)CSc2nnc(-c3ccoc3C)n2CC(C)C)s1	0.1	0.1	1	88*	8	88*
CCN1CCN(C(C(=O)NC2CCCCC2)c2ccc(Cl)cc2)CC1 (stereo not given)	0.6	1.3	-7	-29	-2	43
COc1ccc(NC(=O)c2ccco2)cc1N	0.8	0.9	11	13	2	15
CC(=O)/C(=C/N(C)C)Sc1ccc(C)cc1	0.3	0.7	-1	27	0	73*
CCOC(=O)CCn1c2nc(C)cc(C)c2c(=O)n1-c1ccccc1	0.4	0.9	3	7	-2	56*
COc1cccc(NC(=O)CCN2C(=O)c3ccccc3S2(=O)=O)c1	0.5	0.8	13	18	-4	50
Cc1cc(OCC(=O)Nc2ccncc2)cc(C)c1Br	0	0	12	99*	2	100*
SMILES	CYP2C19 activ	CYP2C9 act	PostGolgi ctrl	CYP2C9 inh	PostGolgi yeast	CYP2C19 inhib
CCCOc1ccc(-c2nnn(CC(=O)Nc3cccc(C(=O)OC)c3)n2)cc1	0.7	0.1	/	92*	/	33
CC1CCN(S(=O)(=O)c2ccc3c(c2)oc(=O)n3CC(=O)N2CCc3ccccc3C2)CC1	0.7	0.6	-2	42	-13	30
O=C(Nc1nc(-c2ccccn2)cs1)c1ncc(Cl)c(Cl)c1Cl	1.1	1.5	39*	-46	82*	-6
C/C=C/c1ccc(OCCSc2nc(C)cc(=O)[nH]2)c(OC)c1	0.8	0.5	7	53*	5	16
C/C(=C\C(=O)c1ccncc1)Nc1ccccc1O	0	0.7	3	28	9	97*
CCc1nc(NCCN2CCOCC2)c(C#N)c2c1CCCC2	0.3	0.9	2	10	3	69*
